Results: PubChem BioAssay
The source made the active and inactive calls. Unless noted, no rule for the calls is given here.

Columns and labels:
[1] = test system: Wnt5a (protein binding on small-molecule microarray); test: small molecules binding Wnt5a protein – biophysical, small-molecule microarray, 635/667 nm fluorescence, primary screen (AID 1142); details: 635 nm fluorescence, higher = more signal;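 also: fluorescence read at 667 nm with signal to noise per printed feature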
[2] = ATP-based viability of Huh7 replicon cells – cell-based, CellTiter-Glo luminescence, basal, 48 h, cytotoxicity control for HCV replication inhibitor project, primary screen (AID 1143); details: higher = more signal, called active from +8 up or from −8 down;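 also: Huh7 hepatoma cells carrying a hepatitis C replication reporter with no stimulus; test concentration not given here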
[3] = Pseudomonas biofilm growth suppression – PAO1 strain, BacTiter-Glo luminescence, LB-PBS, primary screen (AID 1144); details: P. aeruginosa PAO1 biofilm, 12 h, higher = more signal
[4] = basal CRE-LacZ reporter activity in PC12 – cell-based, unstimulated, primary screen (AID 1145); details: no forskolin, luminescence, 4.5 h, higher = more signal, called active from +8 up or from −8 down
[5] = forskolin-driven CRE-LacZ activity in PC12 – cell-based, CRE-LacZ reporter, forskolin-stimulated, primary screen (AID 1146); details: luminescence, 4.5 h, higher = more signal, called active from +8 up or from −8 down;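 also: PC12 cells with 6xCRE LacZ reporter stimulated by forskolin 10 µM; beta-galactosidase reporter signal reflecting CREB driven transcription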
[6] = biological target: Streptavidin (Streptomyces avidinii) (UniProt P22629); test: compounds binding control protein streptavidin – biophysical, small-molecule microarray, 635/667 nm fluorescence, artefact control for SMM compound annotation, primary screen (AID 1147); details: higher = more signal;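 also: signal reflects streptavidin binding to arrayed compounds as a control protein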
[7] = probe aInhba binding on compound microarray – biochemical, small-molecule microarray, 635/667 nm fluorescence, primary screen (AID 1148); details: higher = more signal;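 also: score merges 667nm spot fluorescence with signal-to-noise for antibody binding to printed compounds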
[8] = biological target: Torsin-1A (Homo sapiens) (UniProt O14656); test: TOR1A wild-type binding on microarray – cell lysate, small-molecule microarray, lysate, 635/667 nm, primary screen (AID 1149); details: COS7 hTOR1A-WT lysate, 635 nm fluorescence, higher = more signal
[9] = biological target: Torsin-1A (Homo sapiens) (UniProt O14656); test: torsin A mutant lysate binding on microarrays – cell lysate, small-molecule microarray, COS7 lysate, 635/667 nm fluorescence, primary screen (AID 1150); details: COS7 hTOR1A mutant lysate, 635 nm fluorescence, higher = more signal;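 also: score pools 667 nm emission and signal to noise measuring lysate protein binding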
[10] = test system: Sonic hedgehog protein (Shh); test: Sonic hedgehog microarray binding compounds – biochemical, small-molecule microarray, 635/667 nm fluorescence, primary screen (AID 1151); details: 635 nm fluorescence, higher = more signal;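 also: Shh protein binding to compounds spotted on small-molecule microarray slides; score combines spot fluorescence intensity with signal-to-noise across triplicate slides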

Sequence of Torsin-1A (Homo sapiens) (O14656 whole entry, looked up): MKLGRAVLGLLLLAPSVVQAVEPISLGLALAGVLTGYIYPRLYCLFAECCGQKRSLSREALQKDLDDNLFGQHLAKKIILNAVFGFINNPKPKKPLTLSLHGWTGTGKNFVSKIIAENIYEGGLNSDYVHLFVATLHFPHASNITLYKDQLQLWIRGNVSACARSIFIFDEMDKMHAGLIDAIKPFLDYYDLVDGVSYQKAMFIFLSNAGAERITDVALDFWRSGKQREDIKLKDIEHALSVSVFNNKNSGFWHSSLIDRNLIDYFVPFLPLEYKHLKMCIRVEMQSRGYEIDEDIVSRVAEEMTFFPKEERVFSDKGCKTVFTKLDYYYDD
Sequence of Streptavidin (Streptomyces avidinii) (P22629 whole entry, looked up): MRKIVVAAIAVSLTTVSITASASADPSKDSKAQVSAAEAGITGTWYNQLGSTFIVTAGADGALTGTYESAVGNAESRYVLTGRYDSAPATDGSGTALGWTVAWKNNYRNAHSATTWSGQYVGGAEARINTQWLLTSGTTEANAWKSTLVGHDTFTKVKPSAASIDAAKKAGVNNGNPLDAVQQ

## CC[C@@H]1C=C(C(=O)O)[C@H](c2ccc(C#N)cc2)N1S(=O)(=O)c1ccc(C)cc1
[1]
  composite z-score: 0.413
[2]
  z-score: -0.857 (inactive)
[3]
  z-score: 0.24 (inactive)
[4]
  z-score: -0.975 (inactive)
[5]
  z-score: -0.397 (inactive)
[6]
  composite z-score: 0.569
[7]
  composite z-score: -0.157
[8]
  composite z-score: 1.26
[9]
  composite z-score: 1.65
[10]
  composite z-score: 0.0698

## CCCC=C(CCC)[C@@H](NP(=O)(c1ccccc1)c1ccccc1)c1ccc(-c2ccccc2)cc1
[1]
  composite z-score: 0.363
[2]
  z-score: -1.53 (inactive)
[3]
  z-score: 0.892 (inactive)
[4]
  z-score: 0.204 (inactive)
[5]
  z-score: 1.24 (inactive)
[6]
  composite z-score: 1.09
[7]
  composite z-score: 0.3
[8]
  composite z-score: 0.804
[9]
  composite z-score: 1.68
[10]
  composite z-score: -0.0804

## COCCOC(=O)N1C(=O)[C@@]2(c3ccccc31)[C@H](C(=O)NC[C@H](O)c1ccccc1)[C@H]1C(=O)O[C@H](c3ccccc3)[C@H](c3ccccc3)N1[C@@H]2c1ccc(O)cc1
[1]
  composite z-score: 0.852
[2]
  z-score: -1.98 (inactive)
[3]
  z-score: -0.193 (inactive)
[4]
  z-score: 0.155 (inactive)
[5]
  z-score: 2.34 (inactive)
[6]
  composite z-score: 1.09
[7]
  composite z-score: 0.106
[8]
  composite z-score: 0.877
[9]
  composite z-score: 0.383
[10]
  composite z-score: 1.74

## COc1ccc(C#Cc2ccc3c(c2)[C@]2(C(=O)N3)[C@H](c3ccc(OCCO)cc3)N3[C@H](c4ccccc4)[C@H](c4ccccc4)OC(=O)[C@H]3[C@@H]2C(=O)NC[C@H](O)c2ccccc2)cc1
[1]
  composite z-score: 0.501
[2]
  z-score: -2.47 (inactive)
[3]
  z-score: -0.506 (inactive)
[4]
  z-score: -0.491 (inactive)
[5]
  z-score: -0.808 (inactive)
[6]
  composite z-score: 0.777
[7]
  composite z-score: 0.122
[8]
  composite z-score: -0.0854
[9]
  composite z-score: 0.327
[10]
  composite z-score: 1.32

## CO[C@H]1O[C@H](CO)[C@@H](OC(=O)CCc2ccccc2)[C@@H]2OC(=O)[C@@H](Cc3ccccc3)C/C=C/C[C@H](Cc3ccccc3)C(=O)O[C@@H]12
[1]
  composite z-score: 0.411
[2]
  z-score: -2.33 (inactive)
[3]
  z-score: -0.605 (inactive)
[4]
  z-score: -0.655 (inactive)
[5]
  z-score: -0.43 (inactive)
[6]
  composite z-score: 0.29
[7]
  composite z-score: -0.315
[8]
  composite z-score: -0.293
[9]
  composite z-score: 0.169
[10]
  composite z-score: 0.476

## CC#CCO[Si](C#Cc1ccccc1)(C(C)C)C(C)C
[1]
  composite z-score: -0.254
[2]
  z-score: -1.35 (inactive)
[3]
  z-score: 0.687 (inactive)
[4]
  z-score: -0.985 (inactive)
[5]
  z-score: 0.852 (inactive)
[6]
  composite z-score: -1.07
[7]
  composite z-score: -0.106
[8]
  composite z-score: -1.43
[9]
  composite z-score: -0.811
[10]
  composite z-score: 0.12

## C=C[C@@H](OC)[C@H](OC(=O)Nc1ccc(OC)cc1)c1ccc(O)c(F)c1
[1]
  composite z-score: -0.182
[2]
  z-score: -2.63 (inactive)
[3]
  z-score: -0.238 (inactive)
[4]
  z-score: 2.21 (inactive)
[5]
  z-score: 1.53 (inactive)
[6]
  composite z-score: -0.938
[7]
  composite z-score: -0.197
[8]
  composite z-score: 0.281
[9]
  composite z-score: -0.278
[10]
  composite z-score: 1.96
